Shown are actives, neighbours in structure and some others; about 1.2% of the full set was active somewhere.
ERG-DNA inh – ERG Ets/DNA interaction inhibition; fluorescence polarization, His-ERG Ets domain / labelled DNA; 0.028% of 370,000 active; Potency, µM (top dose mostly 76.9 µM), most hits filed as inhibitors; P11308; AID 624246; active = well fitted inhibition curve with a large enough effect in the polarisation, with a control signal flat; inconclusive = small, poorly fitted or top-dose-only effect, or effect the other way, or a change in a side signal; inactive = no such curve, though single readings can be large or run the other way; the % refers to the polarisation;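 also: polarization taken with two DNA probes labelled with fluorescein and Texas red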
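His-tagged ERG Ets domain (1 uM in the protein solution; 300mM KCl, 50mM Tris-HCl, 1mM EDTA, 1mM DTT, pH 7.5) received compound, then a probe mix of 5 nM fluorescein-DNA and 100nM Texas-615-DNA. Fluorescence polarization was read for both dyes.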
RGS12 GoLoco inh – blocks human Gai1 binding to RGS12 GoLoco peptide, red readout; P63096; Gai1:RGS12 GoLoco peptide FP, rhodamine, 10 min; Potency, µM (titrated, usually from 61.6 µM), actives largely listed as inhibitors; 0.44% of 230,000 active; active = well fitted inhibition curve with a large enough effect, not every such curve was filed as active; inactive = no such curve, though single readings can be large or run the other way; also: nearly all actives have a fitted effect of over 30% in size
Target sequence (P63096 whole entry, looked up): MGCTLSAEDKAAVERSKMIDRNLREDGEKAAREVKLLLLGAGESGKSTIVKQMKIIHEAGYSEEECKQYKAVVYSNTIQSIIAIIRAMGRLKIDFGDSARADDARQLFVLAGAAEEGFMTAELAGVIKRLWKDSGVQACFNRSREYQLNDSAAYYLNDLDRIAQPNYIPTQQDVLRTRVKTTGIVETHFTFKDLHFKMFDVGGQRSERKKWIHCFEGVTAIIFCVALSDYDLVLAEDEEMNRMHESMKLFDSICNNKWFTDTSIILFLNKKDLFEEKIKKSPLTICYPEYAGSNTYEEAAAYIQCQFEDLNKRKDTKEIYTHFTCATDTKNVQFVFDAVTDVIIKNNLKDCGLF
Anesthetic bind – candidate novel general anesthetic via apoferritin binding; P02791; apoferritin/1-aminoanthracene competitive binding, fluorescence; Potency, µM (top dose mostly 77.5 µM), most hits filed as inhibitors; 0.074% of 350,000 active; also: nearly all actives have a fitted effect of over 20% in size
Target sequence (P02791 2-175 limits assumed): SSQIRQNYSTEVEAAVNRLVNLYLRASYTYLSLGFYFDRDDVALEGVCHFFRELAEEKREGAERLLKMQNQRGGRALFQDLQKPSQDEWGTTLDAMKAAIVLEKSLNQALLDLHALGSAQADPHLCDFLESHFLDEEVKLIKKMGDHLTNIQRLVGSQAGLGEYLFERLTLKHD
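Read-out: endpoint 1-AMA fluorescence, excitation 380 nm and emission 535 nm, after compounds sit 10 min at room temperature with 10 uM horse-spleen apoferritin in 50% saturated 1-AMA/PBS. Values come from four-parameter Hill fits.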
BRCA1 expr act – increases BRCA1 expression; MCF7-BRCA1-FFLuc reporter, luminescence, 48 h; response scale: scaled: vehicle 0%, 10 µM genistein 100%; AID 624202; Potency, µM (highest dose often 46.1 µM), usual class: activators; 1.1% of 380,000 active; also: nearly all actives have a fitted effect of over 80% in size
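Luminescence from a BRCA1-driven firefly luciferase in MCF7 cells was the read-out, taken 15 min after substrate addition following 48 h compound exposure at 37 °C. Data were normalized to a 10 microM genistein control and DMSO vehicle.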
Large screens that a line does not name were inactive; ! = a repeat was not active. Unless noted, calls follow the shape of the dose curve; as a rule, active = well fitted curve in the direction sought with a large enough effect; inconclusive = small, poorly fitted or top-dose-only effect, or another doubt; inactive = no such curve, though single readings can be large; an effect the other way counts as inactive or inconclusive.

Fc1ccc(-c2nnc(-c3ccc(F)cc3)o2)cc1	BRCA1 expr act 2.51µM (no result: RGS12 GoLoco inh)
Cc1cc(O)c(-c2cc(O)c(C)cc2O)cc1O	RGS12 GoLoco inh 0.316µM!
Nc1ccc(-c2nc3ncccc3o2)c(O)c1	BRCA1 expr act 5.01µM (no result: RGS12 GoLoco inh)
Cc1ccc(O)c(NC(=S)NC(=O)C(C)C)c1	BRCA1 expr act inconclusive
Cc1ccc2oc(=O)c(/C=C(\O)c3ccccc3)nc2c1	BRCA1 expr act 7.1µM
Cc1ccc(NC(=O)Nc2ccc(F)cc2)cc1Cl	ERG-DNA inh inconclusive, BRCA1 expr act 2.8µM
CCC1CCCCN1C(=O)c1ccc2nc(Cc3ccc(OC)cc3)oc2c1 (stereo not given)	Anesthetic bind inconclusive, BRCA1 expr act 11.2µM (no result: RGS12 GoLoco inh)
CN(C)c1ccc(C(=O)N=c2sccn2C)cc1[N+](=O)[O-]	BRCA1 expr act 11.2µM (no result: RGS12 GoLoco inh)
COc1ccc(Nc2nc(C)c(C(C)=O)s2)cc1	BRCA1 expr act 13µM (no result: ERG-DNA inh, RGS12 GoLoco inh, Anesthetic bind)
N[C@@]1(C(=O)O)CN[C@@H](C(=O)O)C1	none (no result: ERG-DNA inh, BRCA1 expr act)
CC(C)(C)OC(=O)N(c1cccc2cccnc12)S(=O)(=O)c1ccccc1Br	none (no result: ERG-DNA inh, RGS12 GoLoco inh, Anesthetic bind)
CN(C)CCCNC(=O)/C(=N\O)c1ccccc1	none
COC(=O)[C@@H]1O[C@@H](SCCN)[C@@H](O)[C@H](O)[C@H]1O	none (no result: ERG-DNA inh, Anesthetic bind, BRCA1 expr act)
CCCSc1nsc(NC(=O)CCC)n1	BRCA1 expr act 1.41µM
c1ccc(COc2ccc(CNCc3cccnc3)cc2)cc1	Anesthetic bind inconclusive, BRCA1 expr act 10µM
Cc1cc(C)cc(Nc2ncnc3nc[nH]c23)c1	none
COc1ccc(/C(C#N)=C/c2ccccn2)cc1	BRCA1 expr act 2.8µM
Cc1ccc2cc(NC(=O)c3ccc(C(C)(C)C)cc3)ccc2n1	BRCA1 expr act inconclusive (no result: RGS12 GoLoco inh)
COc1cc2nc(C#N)nc(N)c2cc1OC	none (no result: ERG-DNA inh, RGS12 GoLoco inh, Anesthetic bind)
COc1ccc(C(=O)NCc2ccncc2)cc1OC	none
CN(C)c1ccc(/C=C/c2cccc3cc4ccccc4nc23)cc1	none (no result: ERG-DNA inh, RGS12 GoLoco inh, Anesthetic bind)
CC1=C(c2ccc(C)cc2)S(=O)(=O)N(Cc2ccc(C(=O)NCc3cccc(C)c3)cc2)C1=O	none (no result: RGS12 GoLoco inh, BRCA1 expr act)
NCCCCCCNS(=O)(=O)c1ccc2c(Cl)cccc2c1	none (no result: ERG-DNA inh, Anesthetic bind)
CCOc1ccc(N/C=C\C(=O)c2ccc3c(c2)OCO3)cc1	BRCA1 expr act 4.5µM (no result: ERG-DNA inh, RGS12 GoLoco inh, Anesthetic bind)
O=C(COc1ccccc1C(=O)OCC(=O)Nc1cccc2ccccc12)Nc1ccc(Br)cc1	none (no result: ERG-DNA inh, RGS12 GoLoco inh, Anesthetic bind)
C(=C\c1ccnc2ccccc12)/c1ccc(-[n+]2cc[n+](-c3ccc(/C=C/c4ccnc5ccccc45)cc3)cc2)cc1	none (no result: ERG-DNA inh, RGS12 GoLoco inh, Anesthetic bind)
CCc1ccc(CNc2ccc(O)cc2)cc1	RGS12 GoLoco inh 14.1µM
COc1cc2c(NC3CCN(C)CC3)nc(N3CCCN(C)CC3)nc2cc1OCC1CCCCN1 (stereo not given)	none (no result: ERG-DNA inh, RGS12 GoLoco inh, Anesthetic bind)
O=C(Cc1ccc(Br)cc1)c1ccc(O)cc1O	Anesthetic bind inconclusive, BRCA1 expr act 11µM
O=[N+]([O-])c1nn(-c2ccc3c(c2)OCCO3)n(O)c1=NCc1ccc(F)cc1	none
Cc1ccc(-c2nnn(CCC(=O)NC(C)(C)C)n2)cc1	BRCA1 expr act 14.1µM
O=C(CN1C(=O)COc2ccc(S(=O)(=O)N3CCOCC3)cc21)NCc1ccc(Cl)cc1	none (no result: RGS12 GoLoco inh, BRCA1 expr act)
O=C(Cc1ccc([N+](=O)[O-])cc1)OCc1ccc([N+](=O)[O-])cc1	none (no result: RGS12 GoLoco inh)
O=C(c1ccc2c3n(nc2c1)-c1ccc(Cl)cc1CO3)N1CCCCC1	BRCA1 expr act inconclusive
NC(=O)c1ccccc1NC(=O)CCc1ccccc1	BRCA1 expr act 11µM
Cc1ccc(-c2nnc(SC(C)C(=O)NCc3ccco3)n2C)cc1 (stereo not given)	none (no result: ERG-DNA inh, RGS12 GoLoco inh, Anesthetic bind)
CCCCc1nc2c(c3c1C[C@H](C)OC3)CN(C(=O)Nc1ccc(OC)cc1)CC2	none (no result: ERG-DNA inh, Anesthetic bind, BRCA1 expr act)
Cc1ccc(C(C)C)c(OCCCn2c(=O)oc3ccc(C)cc32)c1	none (no result: RGS12 GoLoco inh, BRCA1 expr act)
O=[N+]([O-])c1cccc(/C=N/Nc2nccnc2Cl)c1	BRCA1 expr act 7.94µM
COc1cccc(NC(=O)Nc2ccc(C)c(Cl)c2)c1	BRCA1 expr act 7.1µM
CCOc1ccc(C(=O)Nc2ccc(Cl)cn2)cc1Cl	BRCA1 expr act 6.3µM (no result: ERG-DNA inh)
COc1ccccc1Cc1nc(-c2ccncc2)no1	none
c1ccc(CSc2nnc(Cc3ccccc3)o2)cc1	Anesthetic bind inconclusive, BRCA1 expr act 12.6µM
CC1(C)OB(c2cnc(C#N)nc2)OC1(C)C	none (no result: ERG-DNA inh, RGS12 GoLoco inh, Anesthetic bind)
O=C1COCCN1	none (no result: ERG-DNA inh, RGS12 GoLoco inh, BRCA1 expr act)
CCc1ccc(C2CC(=O)c3c([nH]c(C(=O)OC4CCC(C)CC4)c3C)C2)cc1 (stereo not given)	none (no result: RGS12 GoLoco inh, BRCA1 expr act)
O=C(Nc1ccc2c(c1)OCCO2)Nc1ccc2c(c1)OCO2	none
O=C(O)c1ccc(COc2ccc3c4c(c(=O)oc3c2)CCC4)o1	none (no result: RGS12 GoLoco inh)
COc1ccc(/C(N)=N/OC(=O)c2ccco2)cc1OC	BRCA1 expr act 7.9µM
COCc1nc2oc3ccc(C)cc3c(=O)c2cc1C(=O)OC	BRCA1 expr act 3.2µM (no result: RGS12 GoLoco inh)
O=C(Nc1ccc2c(c1)CCC2)c1cc(F)cc(F)c1	BRCA1 expr act 3.2µM (no result: RGS12 GoLoco inh, Anesthetic bind)
Nc1ccc(N)c(C(=O)O)c1	ERG-DNA inh inconclusive, RGS12 GoLoco inh 16µM
COc1ccc(-c2nsc(NC(=O)c3oc4ccccc4c3C)n2)cc1	none (no result: RGS12 GoLoco inh, BRCA1 expr act)
Nc1ccc(-c2nc3ncccc3o2)c(Cl)c1	BRCA1 expr act inconclusive
CCc1ccc(NC2=NCC(c3ccccc3)S2)cc1 (stereo not given)	BRCA1 expr act 11µM
C/C(=C\c1ccccc1)C(=O)Nc1ccc(Cl)cn1	BRCA1 expr act 7.94µM (no result: RGS12 GoLoco inh)
Cc1ccc(NC(=O)CSc2nnc(-c3ccccc3)n2C)cc1	none (no result: ERG-DNA inh, RGS12 GoLoco inh, Anesthetic bind)
CCCc1c(C)c2ccc(OCC(C)=O)cc2oc1=O	BRCA1 expr act 5.6µM
Cn1c(SCc2c(F)cccc2Cl)nnc1-c1cccs1	BRCA1 expr act 3.98µM
Cc1nc(Nc2ccccc2)sc1C(=O)Nc1ccccc1	BRCA1 expr act 6.3µM

Assay outcomes from PubChem BioAssay.
